# According to the OligoGym collection:
# Biological target: QSOX1
# Test: pooled miR-30 sensor sort-seq; sequence = guide strand
# Settings: shRNA
# Further: reference of the scale not given here.
row,Sequence,sensor-assay potency score (higher = more potent)
1,TTCCGGAACAGCAGGTAGCAAG,-1.46
2,TACATTTTGCCGAGCTGCCTGC,-0.913
3,TATTTCTCGCAAAGAATCCATC,-1.27
4,TTGTGGCTAGACCAGAGCCAGA,-1.92
5,TAGCGCAGTCTCGGCAGCCGAA,-1.38
6,TTGAAGTCTCTGCAGACTGCAC,-0.833
7,TTTGTGCTGGGACAGGTCCAGA,-1.47
8,TAAGCGGTATAGAAGGACCTGG,-0.156
9,TTATTTCTCGCAAAGAATCCAT,-0.0879
10,TTGAAGAACCTCACAGTCGGGA,0.0825
11,TACTCTTCGTTATTTCTCGCAA,-0.156

# Biological target: RAB11A
# Test: as above
# Settings: shRNA
row,Sequence,sensor-assay potency score (higher = more potent)
1,TATAGCTCGATATCGCTCTTGC,0.186
2,ATGAATAGGAACCACATTGTTG,-1.36
3,TACATTTGTAGAGTCTAGGGCC,0.146
4,TTTCAATGAATGACAAACCATT,-1.27
5,TTATAGCTCGATATCGCTCTTG,-0.642
6,TATATTTAAATCTCAGACCTGG,0.396
7,TTCATCTGTAGGAACTGCCCTG,0.239
8,TTGCTTCTGAGAAACAATGCGG,-0.544
9,TATTGTTTTTCCATCAACCTGG,0.22
